Assay results published in PubChem BioAssay AID1159580 (chemical genetic matrix, 2015).
Several values for one entry are separate records, joined by “and”; a condition that tells them apart may be missing. Equal entries are not always repeated. Screen size: about 5,500 compounds; about 2,000 (36%) were called active. Another 18% or so got no clear call; they are omitted. No stated cut-off is given here; in the data, active means normalized growth mostly below about 0.91 (no sharp cut-off); inconclusive means no clear call, values can overlap the other calls; inactive means mostly above about 0.92. The list shows a part of the results.

Assay: chemical genetic growth profiling, strain panel (AID 1159580);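 further: tested at 20 µM; growth read once vehicle control cultures reached saturation at 30 °C; 1 = growth at the plate median or of vehicle wells; lower values mean less growth of the strain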
Settings: S. cerevisiae deletion strains, growth OD

Measured: normalized growth

CC[N+]1(C)CCCC(OC(=O)C(O)(c2ccccc2)c2ccccc2)C1 (stereo not given)
inactive: locus YAL013W, strain DEP1, hits give low values 1.01 | locus YAL021C, strain ccr4, hits give low values 1.01 | locus YAL026C, strain drs2, hits give low values 1.03 | locus YAL030W, strain snc1, hits give low values 1.02 | locus YBL061C, strain skt5, hits give low values 1.03 | locus YBR009C, strain hhf1, hits give low values 1.02 | locus YBR021W, strain FUR4, hits give low values 1.02 | locus YBR023C, strain chs3, hits give low values 1.02 | locus YBR171W, strain sec66, hits give low values 1.03 | locus YBR229C, strain ROT2, hits give low values 1.01 | locus YBR231C, strain swc5, hits give low values 1.03 | locus YBR279W, strain paf1, hits give low values 1.02 | locus YCL011C, strain gbp2, hits give low values 1.03 | locus YCL016C, strain dcc1, hits give low values 1.01 | locus YCL029C, strain bik1, hits give low values 1.02 | locus YCL061C, strain MRC1, hits give low values 1.02 | locus YCL069W, strain vba3, hits give low values 1.03 | locus YCR088W, strain abp1, hits give low values 1.02 | locus YDL005C, strain med2, hits give low values 1.03 | locus YDL035C, strain GPR1, hits give low values 1.02 | locus YDL040C, strain nat1, hits give low values 1.01 | locus YDL074C, strain BRE1, hits give low values 1 | locus YDL101C, strain DUN1, hits give low values 1.01 | locus YDL134C, strain PPH21, hits give low values 1.02 | locus YDL185W, strain tfp1, hits give low values 1.01 | locus YDL192W, strain arf1, hits give low values 1.02 | locus YDR001C, strain nth1, hits give low values 1.02 | locus YDR069C, strain doa4, hits give low values 1.03 | locus YDR101C, strain arx1, hits give low values 1.02 | locus YDR137W, strain rgp1, hits give low values 1.07 | locus YDR159W, strain sac3, hits give low values 1 | locus YDR162C, strain NBP2, hits give low values 1.01 | locus YDR195W, strain ref2 1.01 | locus YDR297W, strain sur2, hits give low values 1.02 | locus YDR318W, strain mcm21, hits give low values 1 | locus YDR334W, strain swr1, hits give low values 1.03 | locus YDR335W, strain msn5, hits give low values 1.03 | locus YDR388W, hits give low values 1.02 | locus YDR392W, strain spt3, hits give low values 0.931 | locus YDR502C, strain sam2, hits give low values 1.01 | locus YEL003W, strain gim4, hits give low values 1.02 | locus YEL037C, strain rad23, hits give low values 1.02 | locus YEL061C, strain CIN8 (second series), hits give low values 1.02 | locus YEL061C, strain CIN8, hits give low values 1.01 | locus YER015W, strain faa2, hits give low values 1.02 | locus YER016W, strain bim1, hits give low values 1.02 | locus YER110C, hits give low values 1.02 | locus YER111C, strain swi4, hits give low values 1.03 | locus YER155C, strain BEM2 (second series), hits give low values 1.01 | locus YER155C, strain BEM2, hits give low values 1 | locus YER167W, strain BCK2, hits give low values 1.01 | locus YFR010W, strain ubp6, hits give low values 1.03 | locus YGL078C, strain dbp3, hits give low values 1.02 | locus YGL086W, strain mad1, hits give low values 1 | locus YGL167C, strain pmr1, hits give low values 1.03 | locus YGL173C, strain kem1, hits give low values 1.04 | locus YGL227W, strain vid30, hits give low values 1.03 | locus YGL240W, strain doc1, hits give low values 1.03 | locus YGL248W, strain PDE1, hits give low values 1 | locus YGL253W, strain hxk2, hits give low values 1.03 | locus YGR078C, strain PAC10, hits give low values 1 | locus YGR135W, strain pre9, hits give low values 1.02 | locus YGR229C, strain SMI1, hits give low values 1.01 | locus YGR252W, strain gcn5, hits give low values 1 | locus YHR013C, strain ard1, hits give low values 1.04 | locus YHR027C, strain rpn1, hits give low values 1.02 | locus YHR030C, strain SLT2, hits give low values 1.01 and 1.02 | locus YHR079C, strain IRE1 (second series), hits give low values 1.01 | locus YHR079C, strain IRE1, hits give low values 1.03 | locus YHR094C, strain hxt1, hits give low values 1.01 | locus YHR129C, strain ARP1, hits give low values 0.999 | locus YHR142W, strain chs7, hits give low values 1.03 | locus YHR200W, strain rpn10, hits give low values 1.01 | locus YIL066C, strain RNR3, hits give low values 1.02 | locus YIL073C, strain SPO22, hits give low values 1.07 | locus YIL125W, strain kgd1, hits give low values 1 | locus YIR030C, strain dcg1, hits give low values 1.01 | locus YJL092W, strain hpr5, hits give low values 1.02 | locus YJL095W, strain BCK1 (second series), hits give low values 1.01 | locus YJL095W, strain BCK1, hits give low values 0.998 and 1.03 | locus YJL115W, strain asf1, hits give low values 1.03 | locus YJL129C, strain trk1, hits give low values 1.04 | locus YJL134W, strain LCB3, hits give low values 1 | locus YJL154C, strain vps35, hits give low values 1.02 | locus YJL164C, strain tpk1, hits give low values 1.01 | locus YJL166W, strain qcr8, hits give low values 1.03 | locus YJL168C, strain set2, hits give low values 1.01 | locus YJL187C, strain SWE1 (second series), hits give low values 1.01 | locus YJL187C, strain SWE1, hits give low values 1.02 | locus YJR043C, strain POL32, hits give low values 1.04
